Assay outcomes: PubChem, The Scripps Research Institute Molecular Screening Center
Sampled rows, rich in hits. Any-hit rate of the full collection: about 4.1%.
hcDAF12 agonist: activators of H. contortus DAF-12 nuclear receptor; HEK293 hcDAF-12 lit1-tk-luc reporter, luminescence; 0% DMSO, 100% Δ7-dafachronic acid; activation, % at 6.8 µM; hit rate 1.4% among 370,000; AID 652067;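 active means activation above the mean of all tested compounds plus 3 SD, cut at about 5.5% in these data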;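 further: 100% = response to 3 µM Δ7-dafachronic acid high control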
DAX1 inh-1: inhibitors of DAX1 repression of SF-1 activated StAR promoter | HEK293T StAR-luciferase reporter, SF-1/DAX-1 repression relief | inhibition, % at 6.8 µM | hit rate 1.1% among 370,000 | AID 652010;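 active means inhibition above the mean over all tested compounds plus 3 SD, cut at about 3.6% in these data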;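 further: 0% = DAX-1 cells with DMSO and 100% = cells lacking DAX-1 with DMSO; higher inhibition means more luminescence from relief of DAX-1 repression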
ssDAF12 agonist: S. stercoralis DAF-12 activation, primary screen. HEK293 ssDAF-12/GRIP1 lit1-tk-luc reporter, luminescence; % of 3 µM dafachronic acid response. activation, % at 6.8 µM. hit rate 1% among 370,000. AID 652126;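 active means activation above the mean over all tested compounds plus 3 SD, cut at about 0.9% in these data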;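 further: 0% = DMSO-only wells and 100% = 3 µM delta7-dafachronic acid wells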
DAX1 inh-2: NR0B1 (DAX1) inhibition | P51843 | HEK293 Gal4-DAX1 luciferase reporter, luminescence | inhibition, % at 6.75 µM | hit rate 0.99% among 340,000 | AID 504766;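 active means inhibition above the mean over all tested compounds plus 3 SD, cut at about 4.2% in these data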;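 further: 0% = DAX1-transfected cells with DMSO and 100% = empty-vector control cells with DMSO; inhibition shows as a rise in luminescence from relieved DAX1 repression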
Target sequence (P51843 207-470 limits assumed): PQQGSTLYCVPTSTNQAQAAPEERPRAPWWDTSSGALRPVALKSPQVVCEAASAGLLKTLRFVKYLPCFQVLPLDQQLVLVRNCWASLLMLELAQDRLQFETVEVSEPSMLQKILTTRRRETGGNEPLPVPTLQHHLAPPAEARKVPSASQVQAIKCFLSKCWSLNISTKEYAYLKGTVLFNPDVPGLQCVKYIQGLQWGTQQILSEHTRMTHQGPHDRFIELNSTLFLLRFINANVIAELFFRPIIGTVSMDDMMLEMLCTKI
hgDAF12 agonist: hgDAF-12 agonism, primary luciferase screen. activation, % at 6.8 µM. HEK293 GAL4-hgDAF12 UAS-luciferase reporter, agonist luminescence; normalized to butyrate control. hit rate 1.8% among 370,000. AID 687014;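 active means activation above a cutoff set at the mean of all screened compounds plus 3 SD, cut at about 10% in these data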;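 further: 0% = DMSO wells and 100% = sodium butyrate wells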
LXR ag: counter-screen for hcDAF-12 agonists: agonists of human LXR-beta | HEK293 Gal4-LXR tk-luc reporter, luminescence, 24 h; normalized: DMSO 0%, positive control 100% | shares compounds with hcDAF12 agonist | activation, % at 6.8 µM | 3,400 tested, under 10 active;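 active means mean percent activation of the reporter above a cutoff set as the average over tested compounds plus their standard deviation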
Target sequence (P55055 whole entry, looked up, the tested form may be a part): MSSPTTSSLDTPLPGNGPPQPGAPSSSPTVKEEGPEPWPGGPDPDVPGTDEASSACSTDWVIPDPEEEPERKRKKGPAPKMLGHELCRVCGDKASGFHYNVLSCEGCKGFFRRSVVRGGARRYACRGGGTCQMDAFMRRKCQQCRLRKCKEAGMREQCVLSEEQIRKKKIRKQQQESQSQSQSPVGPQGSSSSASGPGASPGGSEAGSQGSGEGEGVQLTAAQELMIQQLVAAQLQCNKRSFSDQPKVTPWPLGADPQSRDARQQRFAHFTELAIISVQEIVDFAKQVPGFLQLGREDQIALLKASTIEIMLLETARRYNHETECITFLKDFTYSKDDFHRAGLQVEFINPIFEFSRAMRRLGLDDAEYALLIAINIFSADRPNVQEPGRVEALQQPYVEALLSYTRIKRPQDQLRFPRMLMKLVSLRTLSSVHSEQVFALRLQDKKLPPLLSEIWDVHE
hcDAF12 conf: confirmation of H. contortus DAF-12 agonists. shares compounds with hcDAF12 agonist. hit rate 61% among 3,400. HEK293 hcDAF-12 lit1-tk-luc reporter, luminescence; % of Δ7-dafachronic acid response. AID 743032. activation, % at 6.8 µM;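 active means mean activation across triplicate tests above the threshold derived from the earlier primary screen, cut at about 5.5% in these data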;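 further: 0% = DMSO only wells and 100% = 3 µM Δ7-dafachronic acid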
Starred values were filed as active, the others as inactive; x = not tested or not shown.

SMILES | hcDAF12 agonist | DAX1 inh-1 | ssDAF12 agonist | DAX1 inh-2 | hgDAF12 agonist | LXR ag | hcDAF12 conf
COc1ccccc1C(=O)NNC(=O)c1ccccc1 | 10.3* | 2.1 | 1.0* | 6.0* | 7.0 | 1.0 | 11.0*
O=c1c2ccccc2cnn1-c1ccc(Cl)cc1 | 12.1* | 2.9 | 1.9* | 1.3 | 16.8* | 1.6 | 10.2*
Nc1ccccc1SSc1ccccc1N | 10.5* | -1.1 | -0.1 | 0.5 | 4.0 | 0.2 | 5.3
O=C(Cn1cncn1)NCc1cccc(OC(F)F)c1 | 6.8* | 0.1 | -1.1 | -0.6 | -1.5 | -0.2 | 1.6
CCN(CC)C1CCN(Cc2cn[nH]c2-c2ccc(OC)c(F)c2)C1 (stereo unspecified) | -0.2 | -0.2 | -1.5 | x | 4.6 | x | x
O=C(Cc1ccccc1)Nc1ccc(CN2CCOCC2)cc1 | 1.3 | 1.9 | -0.5 | 1.9 | 5.4 | x | x
O=c1c2ccccc2cnn1Cc1n[nH]c(=S)n1-c1ccc(Cl)cc1 | -1.4 | -0.4 | -0.9 | 0.7 | 0.0 | x | x
c1ccc(CSc2cc3ccccc3[nH]2)cc1 | 10.1* | 0.7 | 0.5 | 1.7 | 9.3 | 0.5 | 10.6*
CCOc1ccc(N=NC2C(=O)N(C(N)=S)N=C2C)cc1 (stereo unspecified) | 6.6* | 3.1 | 0.9* | 3.9 | 8.4 | 0.8 | 4.8
COc1ccccc1C(=O)N/N=C(\C)CC(=O)Nc1ccc(Cl)cn1 | 6.6* | 2.5 | 0.0 | 2.7 | 5.3 | -0.1 | 2.6
N#C/C(=C\c1ccc(-c2ccc(C(=O)O)cc2)o1)C(=O)Nc1ccc(F)cc1 | 6.9* | 1.1 | 0.3 | -0.7 | 9.3 | 0.1 | 5.4
Cc1cc2c(s1)c1cnn(Cc3cc(F)c(F)cc3F)c(=O)c1n2C | -2.9 | x | -1.0 | x | 0.3 | x | x
CC(C)CC(=O)Nc1ccc2oc(-c3cccnc3)nc2c1 | 0.5 | 1.7 | -0.9 | 1.6 | 6.4 | x | x
Cc1sc(NC(=O)c2ccc(Cl)s2)c(C(N)=O)c1C | 10.3* | 2.3 | 2.0* | 4.6* | 13.5* | 1.1 | 14.1*
COc1ccc(C2=Nc3ccccc3N(C(=O)c3cccnc3)C2C(=O)NC2CCCC2)cc1 (stereo unspecified) | -0.6 | 1.0 | -0.2 | x | 6.1 | x | x
Cc1ccc(/C=C2\SC(N3CCCC3)=NC2=O)cc1 | -0.3 | -0.7 | -0.3 | x | 2.2 | x | x
C#CCN1CC(N(C)CCOC(=O)c2ccc([N+](=O)[O-])cc2)CS1(=O)=O (stereo unspecified) | -0.8 | -0.2 | -0.5 | x | 3.1 | x | x
OCc1ccccc1O[C@@H]1O[C@H](CO)[C@@H](O)[C@H](O)[C@H]1O | -1.7 | 1.2 | -1.4 | 3.0 | 0.1 | x | x
Cc1cccc(NC(=O)c2ccc3c(c2)OCCO3)n1 | x | x | x | 0.1 | x | x | x
O=C(O)[C@@H]1CCCN1C(=O)c1ccccc1N1C(=O)[C@@H]2Cc3c([nH]c4ccccc34)C(c3cccc(Cl)c3)N2C1=O (stereo partly specified) | 8.8* | 1.1 | -0.3 | -1.1 | 2.3 | -0.3 | 3.6
NC(=S)N/N=C/c1ccc(-c2ccc(Cl)c(Cl)c2)o1 | 7.1* | -1.1 | 1.4* | 1.0 | 5.6 | 0.1 | 9.9*
CCCCn1c(N)c(N(CCOC)C(=O)c2ccc(C)c(S(=O)(=O)N3CCCCC3)c2)c(=O)[nH]c1=O | 2.6 | 2.1 | -1.5 | 2.2 | 0.7 | x | x
N/C(CS(=O)(=O)c1ccccn1)=N\OC(=O)c1ccccc1Cl | 7.3* | 1.1 | -0.4 | x | 8.2 | 0.6 | 3.5
COc1ccc(-n2c(=S)[nH]c3cc(C(=O)NCc4ccco4)ccc3c2=O)cc1OC | -0.8 | 0.4 | -0.7 | 0.2 | -0.7 | x | x
O=C(O)CSc1nnc(NC(=O)c2ccc3c(c2)OCO3)s1 | -0.4 | 0.1 | -1.8 | -1.7 | -0.6 | x | x
SMILES | hcDAF12 agonist | DAX1 inh-1 | ssDAF12 agonist | DAX1 inh-2 | hgDAF12 agonist | LXR ag | hcDAF12 conf
O=C(OCc1nnc(-c2ccccc2)o1)c1ccccc1 | 1.3 | 0.3 | -1.7 | 0.2 | 3.0 | x | x
COC(=O)C1CN(Cc2ccc(F)cc2)CCS(=O)(=O)N1Cc1cn(Cc2ccc(C)cc2)nn1 (stereo unspecified) | 1.3 | -0.3 | 0.2 | x | -3.1 | x | x
C=CCNC(=S)Nc1c(C(=O)OC)[nH]c2cc(OC)ccc12 | 9.7* | 0.8 | 0.6 | 1.1 | 7.3 | 0.5 | 7.5*
CN(C)S(=O)(=O)c1ccc(Cl)c(-c2nnc3n2CCCCC3)c1 | 7.8* | 1.2 | 0.4 | 0.6 | -0.5 | -0.1 | 3.2
NC(=O)c1c[nH]c2ccccc12 | 4.5 | -0.1 | -0.6 | 1.1 | -0.7 | x | x
COc1ccccc1C(=O)N/N=C(\C)CC(=O)Nc1ccccn1 | 7.3* | 0.3 | 0.4 | -0.8 | 3.2 | -0.1 | 6.0*
Cc1sc(NC(=S)Nc2ccc(F)cc2)c(C(N)=O)c1C | 2.2 | -0.3 | -1.0 | 0.0 | 0.8 | x | x
COc1ccc(C(=O)NC(=S)Nc2ccc3oc(=O)ccc3c2)cc1OC | -0.6 | -0.3 | -0.9 | 1.8 | -2.2 | x | x
COc1ccc(C2CC3CN(C4CCCCC4)C(=O)C3N2C)cc1 (stereo unspecified) | -2.7 | -1.2 | -1.1 | x | 0.8 | x | x
COc1ccccc1C(=O)NNC(=O)C1CCN(C(=O)OC(C)(C)C)CC1 | 7.1* | 0.0 | 0.0 | -0.3 | 1.0 | -0.1 | 5.1
CN(C(=O)Nc1ccc(Cl)cc1Cl)C1CCCC1 | 1.5 | 0.8 | -0.9 | 0.3 | 7.7 | x | x
C/C(=N\O)c1sc(-c2ccccc2)nc1C | 11.5* | 3.8* | 1.1* | 2.3 | 11.9* | 1.1 | 7.2*
CC(=O)N1CCC(=NNC(=O)c2cc3ccccc3cc2O)CC1 | 0.0 | -0.4 | -1.6 | 0.6 | 1.0 | x | x
COc1ccc(-c2nnc(SCC(=O)Nc3ccc4cn[nH]c4c3)n2Cc2ccco2)cc1 | 7.4* | -2.3 | 0.5 | x | 4.1 | -0.1 | 4.6
CCOC(=O)N1CCN(C(=O)C[C@@H]2C(=O)N(Cc3ccc(OC)cc3)/C3=C/CCCCC[C@@]32C(=O)OCC)CC1 | -2.0 | -0.4 | -1.6 | x | 0.8 | x | x
COc1ccc(C(=O)C(=O)N2CCN(C(=O)c3cc(C(F)(F)F)cc(C(F)(F)F)c3)CC2)cc1OC | -1.9 | -0.3 | -1.4 | x | 0.6 | x | x
COc1cccc(N(C)C(=O)[C@@H](C2CC2)[C@@H](O)c2ccc(C(C)=O)cc2)c1 | -0.2 | -0.7 | -0.8 | x | 0.1 | x | x
Cc1ccc(OC(=O)c2oc3ccc(F)cc3c2C)c(C)c1 | 8.1* | 0.0 | 0.7 | 1.2 | 10.7* | 0.0 | 3.4
NC(=O)c1ccsc1NC(=O)COC(=O)c1ccc(Cl)nc1 | -1.6 | 1.2 | -1.1 | 0.9 | 0.2 | x | x
CC(C)(C)CN1CCN(CC#Cc2ccccc2)CC1CCO (stereo unspecified) | 7.5* | -0.2 | -0.9 | 1.9 | 3.3 | 0.0 | 4.7
CC(C)c1cc(C(C)C)c(S(=O)(=O)NC(c2ccccn2)C23CC2C3)c(C(C)C)c1 (stereo unspecified) | 0.8 | 2.4 | -0.6 | x | -1.2 | x | x
